# Shown are actives, neighbours in structure and some others; about 3.5% of the full set was active somewhere.
# MITF primary: blocks human microphthalmia-associated transcription factor; AlphaScreen MITF homodimerization, bead proximity signal; hit rate 0.91% among 650,000; inhibition, % at 2.6 µM; O75030; in the data active = inhibition above about 50%
# FBW7 act: human FBW7 E3 ligase activation, primary screen | hit rate 0.13% among 650,000 | normalized activity (activation), % at 26.1 µM | Q969H0 | AlphaScreen FBW7–phospho-cyclin E peptide binding, activator screen; in the data active = normalized activity above about 1.9%;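 note: purified mutant Fbw7 with reduced substrate affinity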
# TEAD-YAP inh: TEAD-YAP interaction inhibition | inhibition, % at 9.12 µM | HEK-TIYL cells, TEAD-Gal4/YAP UAS-luciferase luminescence | hit rate 1.4% among 640,000; in the data active = inhibition above about 32%
# GPR151 activ: activates the human receptor GPR151; Q8TDV0; activation, % at 11.2 µM; hit rate 1% among 650,000; PathHunter beta-arrestin GPR151 cells, luminescence; in the data active = activation above about 4.9%
# GPR151 conf act: confirmation of human GPR151 activators. shares compounds with GPR151 activ. GPR151 PathHunter beta-arrestin cells, luminescence, 90 min; % of EA-reagent control over plate median. activation, % at 11.2 µM. 6,700 tested, under 10 active. AID 1508609;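 active = mean percent activation across replicates above the confirmation screen cutoff of 4.91%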
# GPR119 ag: activates human GPR119 in a GPR151 counter-screen | AID 1508611 | shares compounds with GPR151 activ | hit rate 0.3% among 6,700 | activation, % at 11.2 µM | GPR119 PathHunter beta-arrestin cells, luminescence, 90 min; 0 = compound-well median, 100 = enzyme-acceptor control;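 active = mean percent activation in the counterscreen above 29.09%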;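 note: counterscreen on off-target GPR119 to flag nonselective hits from the GPR151 activator screen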
# Target sequence (Q8TDV5 whole entry, looked up): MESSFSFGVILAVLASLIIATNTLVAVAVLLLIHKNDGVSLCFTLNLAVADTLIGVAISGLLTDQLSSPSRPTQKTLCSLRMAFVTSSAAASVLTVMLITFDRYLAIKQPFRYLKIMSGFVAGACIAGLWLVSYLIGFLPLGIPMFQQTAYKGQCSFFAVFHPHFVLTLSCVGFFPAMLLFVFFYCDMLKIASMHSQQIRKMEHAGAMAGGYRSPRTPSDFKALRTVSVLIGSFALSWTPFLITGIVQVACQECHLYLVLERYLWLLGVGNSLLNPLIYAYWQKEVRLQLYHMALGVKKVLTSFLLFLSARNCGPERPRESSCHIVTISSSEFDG
# Hits are given with their value; n = inactive; x = no result shown.
SMILES,MITF primary,FBW7 act,TEAD-YAP inh,GPR151 activ,GPR151 conf act,GPR119 ag
O=C(COC(=O)c1cc(=O)c2ccccc2o1)Nc1ccc(Br)cc1F,n,n,n,n,x,x
Cc1ccc(Cl)cc1NC(=O)CSc1nc2ccccc2[nH]1,n,n,n,n,x,x
COc1cc(OC)cc(C(=O)Nc2ccc(-c3ccc(N4CCN(C)CC4)nn3)cc2)c1,n,n,n,n,x,x
CC(=O)Nc1cnc2cnc(-c3ccc(C(C)C)cc3)cn12,n,n,n,5.2,n,n
O=C(Nc1cccc(C(=O)N2CCN(c3ccc(F)cc3)CC2)c1)c1ccccc1,n,n,n,5.6,n,n
Cc1cccc(NC(=O)CN2CCC(c3nc4ccccc4[nH]3)CC2)c1,n,n,n,n,x,x
CCC(=O)Nc1cccc(NC(=O)CSc2nnc(-c3ccncc3)n2CC)c1,n,n,n,n,x,x
COC(=O)C1=CN(Cc2ccc(F)cc2)C=C(C(=O)OC)C1c1cccc(O)c1,n,n,n,5.2,n,n
COc1ccc(S(=O)(=O)N(CC(=O)NCc2cccnc2)C2CCCCC2)cc1OC,n,n,n,5.2,n,n
CC[n+]1c(/C=C2\Sc3ccc(-c4ccccc4)cc3N2CCO)ccc2ccccc21,n,n,90.7,22.4,n,n
O=C(CCCN1C(=O)c2cccnc2C1=O)Nc1ccc(C(F)(F)F)cc1,n,n,n,9.0,n,n
CC(C)N(C)Cc1nnnn1CC(=O)NC1(c2ccccc2)CC1,n,n,n,8.3,n,n
Cc1ccc(-c2nc(NCc3ccccc3)c3ccccc3n2)cc1,n,n,n,n,x,x
O=C1C2C3CCC(C3)C2C(=O)N1c1ccc(Cl)c(Cl)c1 (stereo not given),n,n,n,n,x,x
COc1cc(/C=N/Nc2ccc3nnc(C)n3n2)ccc1O,n,n,n,8.9,n,n
CCCCNC(=O)C(CC)Sc1nnc(-c2ccccc2)c(-c2ccccc2)n1 (stereo not given),n,n,n,5.5,n,n
NC(=O)CC1C(=O)N(c2ccc(Cl)cc2)C(=S)N1Cc1cccnc1 (stereo not given),n,n,n,5.4,n,n
CC(=O)Nc1cccc(NC(C)=C(C#N)C#N)c1,n,n,n,5.2,n,n
C[C@@H]1CC[C@H]2C(=O)O[C@@H](COc3ccc(C(C)(C)C)cc3)CN2[C@@H]1c1ccc(Br)cc1,n,n,x,5.4,n,n
COc1cc(/C=c2\sc3nc(-c4ccncc4)nn3c2=O)ccc1OC(C)=O,n,n,n,4.9,n,n
O=C1CCCN1c1cccc([N+](=O)[O-])c1,n,n,n,n,x,x
COc1cccc(C(c2nnnn2Cc2ccccc2)N2CCN(C)CC2)c1OC (stereo not given),n,n,n,n,x,x
Oc1ccc(-c2nc3cc4sc(-c5ccc(O)cc5)nc4cc3s2)cc1,n,n,n,n,x,x
O=C(CCC(=O)N/N=C\c1ccccn1)N/N=C\c1ccccn1,n,n,n,n,x,x
COc1ccc(CCNc2cc(C)nc(-c3ccc(N4CCN(C)CC4)cc3)n2)cc1,n,n,n,n,x,x
SMILES,MITF primary,FBW7 act,TEAD-YAP inh,GPR151 activ,GPR151 conf act,GPR119 ag
Cc1cccc(OCCCN2CCOCC2)c1C,n,n,n,5.1,n,n
Cc1ccc(C(=O)/C=C\N2CCCCC2)cc1,n,n,n,5.2,n,n
COc1ccccc1-c1nnc(NC(=O)c2ccc([N+](=O)[O-])s2)o1,n,n,n,14.6,n,n
Cc1cc2nc(-c3cccc(NC(=O)C(C)C)c3C)oc2cc1C,n,n,n,n,x,x
CC1CCCC(NC(=O)c2ccc(CNS(=O)(=O)c3ccc(Cl)cc3)cc2)C1C (stereo not given),n,n,n,n,x,x
Cn1c(=O)[nH]c(=O)c2c1nc(N(CCO)CCO)n2CCCc1ccccc1,n,n,n,n,x,x
CCCCOc1ccc(/C=c2\sc3nc(-c4ccncc4)nn3c2=O)cc1,n,n,n,5.1,n,n
CCCOC(=O)C1=C(C)N(C)C(=O)NC1c1cc(OC)ccc1OC (stereo not given),n,n,n,n,x,x
